High-throughput results deposited in PubChem BioAssay by The Scripps Research Institute Molecular Screening Center.
Most compounds without a hit are left out; they make up all but 3.5% or so of the library.
FBW7 act: FBW7 E3 ligase activators, primary screen, biochemical, AlphaScreen, human; normalized activity (activation), % at 26.1 µM; 650,000 tested, 0.13% active; AID 1259310, 2017; AlphaScreen FBW7–phospho-cyclin E peptide binding, activator screen; in the data active = normalized activity above about 1.9%;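 also: purified mutant Fbw7 with reduced substrate affinity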
TEAD-YAP block: TEAD-YAP interaction inhibition, primary screen, TEAD-YAP interaction inhibitor project, luminescence, HEK-TIYL cells; inhibition, % at 9.12 µM; TEAD-Gal4/YAP UAS-luciferase luminescence; 640,000 tested, 1.4% active; AID 1259422, 2018; in the data active = inhibition above about 32%;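 also: 0% = median of test compound wells and 100% = reference inhibitor wells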
GPR151 activ: activators of human GPR151, primary screen, cell-based, PathHunter beta-arrestin, luminescence. activation, % at 11.2 µM. G-protein coupled receptor 151 (Homo sapiens), Q8TDV0. PathHunter beta-arrestin GPR151 cells. 650,000 tested, 1% active; in the data active = activation above about 4.9%;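 also: 0% = median of compound wells and 100% = cells with positive control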
MITF primary: MITF inhibitors, primary screen, biochemical, AlphaScreen, human; AlphaScreen MITF homodimerization, bead proximity signal; inhibition, % at 2.6 µM; AID 1259374, 2018; 650,000 tested, 0.91% active; in the data active = inhibition above about 50%;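 also: 0% = vehicle wells with protein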
Target sequence (O75030 whole entry, looked up): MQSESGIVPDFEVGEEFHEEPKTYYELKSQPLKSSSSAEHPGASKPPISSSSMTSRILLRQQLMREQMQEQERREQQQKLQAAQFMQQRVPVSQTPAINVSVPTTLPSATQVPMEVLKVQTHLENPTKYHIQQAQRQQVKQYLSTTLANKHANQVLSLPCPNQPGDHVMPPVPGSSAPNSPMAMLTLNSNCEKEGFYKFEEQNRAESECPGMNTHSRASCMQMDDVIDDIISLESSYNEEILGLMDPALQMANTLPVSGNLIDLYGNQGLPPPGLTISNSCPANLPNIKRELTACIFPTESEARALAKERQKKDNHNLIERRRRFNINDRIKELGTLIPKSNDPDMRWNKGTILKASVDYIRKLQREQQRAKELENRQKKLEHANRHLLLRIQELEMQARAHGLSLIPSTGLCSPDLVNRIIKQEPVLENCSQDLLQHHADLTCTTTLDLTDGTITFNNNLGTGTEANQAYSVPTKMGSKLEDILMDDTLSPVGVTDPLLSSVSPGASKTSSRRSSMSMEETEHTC
Active calls of the source: *.

SMILES	FBW7 act	TEAD-YAP block	GPR151 activ	MITF primary
Cc1cc(C=C2C(=O)N(C)C(=O)N(C)C2=O)c(C)n1-c1ccc(Cl)c(C(=O)O)c1	-1	-9	0	4
CC1=C(C(=O)Nc2ccc(Br)cc2)C(c2ccc(O)cc2)NC(=O)N1 (stereo not given)	2.8*	-5	-2	24
CCCCCOC(=O)CSc1nc(N)c2c3c(sc2n1)CCCC3	0	-5	-1	1
CC1=NN2C(=N)/C(=C/c3cn(CCOc4cc(C)cc(C)c4)c4ccccc34)C(=O)N=C2S1	0	0	-1	-8
CN1CCOCCOCCOCCOCCN(C)C1=S	0	5	0	6
CCCC1=C(C(=O)OCC)C(c2c(OC)ccc3ccccc23)n2c(s/c(=C\c3ccc(OC)cc3)c2=O)=N1 (stereo not given)	0	-5	1	-1
CCN(CC)CCn1c2ccccc2c2cnc(N)c(C#N)c21	0	81*	1	-3
CCN(CC)S(=O)(=O)c1ccc(Cl)c(C(=O)Oc2cccc(NC(=O)c3ccc(OC)cc3)c2)c1	0	67*	-2	2
Cc1ccc(NC(=O)Cc2nn(C)c(=O)c3ccccc23)cc1F	0	20	1	3
O=C(Cc1cccs1)Nc1cccc(-c2ccc(N3CCCCC3)nn2)c1	0	52*	-3	-9
COc1ccc(NC(=O)CSc2nc3cc4c(cc3cc2C#N)OCCO4)c(OC)c1	0	83*	-1	25
CC(=O)NC(c1ccc2cccnc2c1O)c1cccc2ccccc12 (stereo not given)	-2	82*	0	46
O=C(Nc1ccc(Cc2ccncc2)cc1)c1ccc([N+](=O)[O-])cc1Cl	0	36*	-1	3
Cc1cc(CN2CCC(Oc3ccc(C(=O)NCc4ccncc4)cc3)CC2)oc1C	0	33*	0	-13
CCc1ccc(CN2CCN(C(=O)c3ccccc3)CC2)cc1	0	-10	0	24
C=CCNC(=O)CCc1nc(-c2ccc(C(C)(C)C)cc2)no1	0	35*	-1	5
Cc1ccc(-c2nc(NCc3ccccc3)c3ccccc3n2)cc1	0	-12	-2	-5
O=C1CCCN1CCCNc1nc(N2CCOCC2)nc2c1ncn2-c1ccccc1	0	67*	4	3
CC(=O)NC(CC(=O)OCC(=O)Nc1ccc(Br)cc1F)c1ccccc1 (stereo not given)	0	5	1	12
CN(CCc1ccccc1)C(=O)c1ccc2c(c1)CC(c1nc3ccc(-c4ccnc(N)n4)cc3[nH]1)CO2 (stereo not given)	0	73*	2	-14
CCOC(=O)N1CCc2c(sc(NC(=O)CC)c2-c2nc3ccccc3s2)C1	0	10	-1	19
Cc1cc2c(NC3CCCN(C(=O)C(O)c4ccc(Cl)cc4)C3)cccc2nn1 (stereo not given)	-2	6	0	56*
COc1ccccc1C(=O)Nc1cccc(N2CCC(NCc3ccsc3)CC2)c1	0	-12	-1	-10
Cn1c2ccccc2c(=O)c2c(=O)n(Cc3ccccc3)c(-c3ccco3)nc21	0	4	0	-2
O=C1CCCN1CCCNc1nc(-c2ccccc2)nc2c1ncn2-c1ccccc1	0	33*	3	2
SMILES	FBW7 act	TEAD-YAP block	GPR151 activ	MITF primary
CC12CN(CO)CC(C)(CN(Cc3ccccc3)C1)C2=O	2.6*	8	1	7
Clc1ccc(-c2csc(-c3nc(-c4ccc(Cl)cc4)cs3)n2)cc1	1	1	0	5
Cc1cccc(NC(=O)C(Cc2c[nH]c3ccccc23)NC(=O)OCc2ccccc2)c1 (stereo not given)	0	13	1	18
O=C1N=C(N2CCCC(CO)C2)S/C1=C/c1cccc2ccccc12 (stereo not given)	0	61*	-2	2
Cc1ccc(-n2c(SCC(=O)NCc3ccco3)nc3n[nH]c(C)c3c2=N)cc1C	0	56*	3	0
CCOc1ccc(CN2CCN(Cc3ccc(OC)c(OC)c3)CC2)cc1	0	25	2	47
CNC1=C(N2CCCCC2)C(=O)c2ccccc2C1=O	1	94*	-3	13
O=C(Nc1ccc(Cc2ccncc2)cc1)c1ccc([N+](=O)[O-])cc1	0	7	0	-7
O=C(O)C1CC(O)CN1S(=O)(=O)c1ccc2c(c1)OCCO2 (stereo not given)	0	5	3	15
COC(=O)c1cc(OC)c(OC)cc1NC(=S)N1CCCC1	0	7	2	3
Cc1nc(CN2CCN(C(=O)CCl)CC2)cs1	0	48*	4	4
Cn1c(-c2ccccc2)cn2cc(-c3cccc([N+](=O)[O-])c3)nc12	0	99*	-8	3
COc1ccc(NC(=O)C(c2ccccc2)N(C)C(=O)CCc2cc(C(C)(C)C)c(O)c(C(C)(C)C)c2)cc1 (stereo not given)	0	-7	-1	19
COc1ccc(CCNc2nc(C)nc3sc(C)c(C)c23)cc1OC	0	37*	0	2
